Pf growth 96h = P. falciparum growth inhibition at 96 hour, primary screen for plastid delayed-death inhibitors | P. falciparum luciferase reporter growth, 96 h | AID 504834 | 320,000 compounds, 6.9% hits | Potency, µM (doses to about 28.7 µM), hits mostly inhibitors
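Two-generation exposure (96 h) targets delayed-death phenotype. Reporter parasites carrying integrated firefly luciferase, in red cells at 2% hematocrit and 0.05% parasitemia final, kept at 37 C, 5% CO2; luminescence loss indicates inhibition.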
Pf growth 48h = P. falciparum growth inhibition at 48 hours (one generation); P. falciparum luciferase growth in erythrocytes, 48 h; Potency, µM (series often up to 28.7 µM), most hits filed as inhibitors; 310,000 compounds, 5.9% hits
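Compounds are pin-transferred into medium, infected erythrocytes (2% hematocrit, 0.1% parasitemia final) are added, and plates sit one parasite generation at 37 C in 5% CO2. Detection reagent is then added and luminescence measured.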
SARS PLP yeast = blocks SARS-CoV papain-like protease in a yeast assay. AID 485353. Potency, µM (top dose mostly 32.9 µM), most hits filed as activators. 330,000 compounds, 0.19% hits. S. cerevisiae expressing SARS-CoV PLpro, growth rescue; calls by dose curve; also: nearly all actives have a fitted effect of over 55% in size
Sm TGR block = inhibitors of Schistosoma mansoni thioredoxin glutathione reductase | AID 485364 | 360,000 compounds, 3% hits | purified TGR, DTNB reduction, TNB absorbance 405 nm | Q962Y6 | Potency, µM (titrated, usually from 114 µM), most hits filed as inhibitors; also: nearly all actives have a fitted effect of over 60% in size
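Kinetic colorimetric format: TGR-catalysed, NADPH-driven DTNB reduction monitored via TNB absorbance. Enzyme dispensed at 20 nM; compound exposure 15 min at room temperature before reaction start.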
Numbers stand for hits; i = inactive; ? = inconclusive; nt = no result shown; [ ] = dose if it differs, or a comment. Most compounds without a hit are left out; they make up all but 12% or so of the library. Unless noted, calls follow the shape of the dose curve; as a rule, active = well fitted curve in the direction sought with a large enough effect; inconclusive = small, poorly fitted or top-dose-only effect, or another doubt; inactive = no such curve, though single readings can be large; an effect the other way counts as inactive or inconclusive.

SMILES	Pf growth 96h	Pf growth 48h	SARS PLP yeast	Sm TGR block
Cc1ccc(NC(=O)CCc2nc3ccccc3[nH]2)cc1C	i	i	i	i
Cc1ccc(S(=O)(=O)/N=C2/NC(=O)/C(=C\c3ccco3)S2)cc1	i	i	i	?
O=C(Nc1ccc(N2CCN(C(=O)c3cccs3)CC2)cc1)c1cccnc1	2.94µM	?	i	i
CC[n+]1c(/C=C2/C=C(C)CC(C)(C)C2)sc2ccc(OC)cc21	i	0.37µM	i	17.8µM
CN(Cc1ccco1)C(=O)Cn1ncc2c([nH]c3ccccc32)c1=O	9.3µM	i	i	i
O=C(CCSc1nc2ccccc2s1)N/N=C/c1c(O)ccc2ccccc12	2.9µM	?	i	i
Cc1ccc(NC(=O)CSCC(=O)Nc2cc(Cl)ccc2N2CCN(C)CC2)cc1	?	13.1µM	i	i
COc1ccc(S(=O)(=O)N2CCN(C(=O)Cc3cccs3)CC2)cc1	i	i	i	i
COc1ccc(NC(=O)Cn2nnc(C(=O)NCc3cccs3)c2N)cc1Cl	i	i	i	i
COC(=O)C1=C(c2ccc(OCc3ccccc3)cc2)C[C@@H]2CC[C@H]1N2C(=O)NCc1ccc(OC)c(OC)c1	?	?	i	i
CCCCN(CC)C(=O)Cn1cc2c(n1)-c1c(oc(C(=O)N3CCCC3)c1C)CC2	nt	nt	nt	i
Cc1onc(-c2ccccc2Cl)c1C(=O)N1CCN(Cc2ccc3c(c2)OCO3)CC1	13.1µM	i	i	i
CCN(C(=O)CN1C(=O)S/C(=C\c2ccc(Cl)cc2)C1=O)C1CCS(=O)(=O)C1 (centres undefined)	i	i	i	i
CCC(c1nnnn1C1CCCCC1)N1CCN(C(=O)c2ccco2)CC1 (centres undefined)	i	?	i	i
Cc1ccc(NC(=O)c2ncn(CC(=O)NCc3ccc4c(c3)OCO4)n2)cc1C	nt	nt	i	nt
COc1ccc(N2CCN(Cc3cc4c(cc3O)CCC4)CC2)cc1	nt	1.7µM	i	i
CN(C)c1ccc(C=C(C#N)C#N)cc1	?	i	i	i
C=CCc1cc(/C=C/c2nc(O)c([N+](=O)[O-])c(=O)[nH]2)cc(OC)c1O	i	?	i	45µM
CCOc1cc2c(cc1OC)C(NC(=O)c1ccco1)CC2=O (centres undefined)	i	i	i	i
CN(C)S(=O)(=O)c1cccc(C(=O)Nc2ccc(S(=O)(=O)N3CCCC3)cc2)c1	?	11.7µM	i	i
COc1ccc(C2/C=C\CN(S(=O)(=O)c3ccc(C)cc3)[C@H](Cc3ccccc3)C(=O)N2Cc2ccc(F)cc2)cc1 (some centres undefined)	8.3µM	4.1µM	i	28µM
N#Cc1ccc(COC(=O)CSc2nnc(C3CCCCC3)n2N)cc1	i	i	i	i
O=C(CCSc1ccc(F)cc1)NNC(=O)c1ccc([N+](=O)[O-])cc1	i	i	i	i
Cc1ccc(O)c(C2=Nc3ccccc3N=C(c3cccc(F)c3)C2)c1	nt	nt	nt	i
Cc1nc2ccccc2c(=O)n1-c1cccc(NC(=O)c2cccs2)c1	?	?	i	i
SMILES	Pf growth 96h	Pf growth 48h	SARS PLP yeast	Sm TGR block
O=C(/C=C/c1ccc(Cl)c([N+](=O)[O-])c1)Nc1cccc(NC(=O)c2ccco2)c1	?	11.7µM	i	i
CC1Sc2ccc(S(=O)(=O)NCc3ccccc3)cc2NC1=O (centres undefined)	13µM	i	i	i
Cc1c(C(=O)N2CC3(CC(c4cccc(NC(=O)CC(c5ccccc5)c5ccccc5)c4)=NO3)C[C@@H]2C(N)=O)cc([N+](=O)[O-])cc1[N+](=O)[O-] (some centres undefined)	?	12µM	i	i
O=C(Cn1nnc2ccccc21)OCC(=O)c1ccccc1	4.15µM	i	i	i
CC(C)(C)n1nc(-c2ccc(Cl)cc2)c2c(N)ncnc21	3.7µM	12µM	i	i
CC(C)(C)c1ccc(C(=O)CC(Sc2ccc(Cl)cc2)C(=O)O)cc1 (centres undefined)	?	i	i	11µM
CN(Cc1nc(CC2CC2)no1)CC12CC3CC(CC(C3)C1)C2	?	i	i	i
COc1ccc(C2/C=C\CN(C(=O)Nc3ccccc3)CC(=O)N2Cc2ccc(F)cc2)cc1 (centres undefined)	i	?	i	i
CNC(=O)c1cc(Oc2ccc(NC(=O)Nc3ccc(Cl)c(C(F)(F)F)c3)cc2)ccn1	i	?	i	i
CCC/C=C(\CCC)C(NS(=O)(=O)c1ccc(C(F)(F)F)cc1)c1ccccc1 (centres undefined)	7.38µM	9.28µM	i	i
O=[N+]([O-])c1cc(C(F)(F)F)cc([N+](=O)[O-])c1NCCNC(=S)Nc1ccc(Cl)c(Cl)c1	?	9.28µM	i	i
CCc1ccc(C(=O)OCC(=O)c2c(N)n(CC(C)C)c(=O)n(C)c2=O)cc1	13µM	?	i	i
O=[N+]([O-])c1ccc(N2CCN(C(=S)NCc3ccc(Cl)cc3)CC2)cc1	i	?	i	i
Clc1ccc(/C(Cc2nc3ccccc3[nH]2)=N\Nc2ccccc2)cc1	?	?	i	i

Screening results as filed in PubChem.
